# Where “and” joins values, the source holds several entries; their conditions need not be identical. Identical values can stand only once. Some structures have more than one record in an assay (separate samples or runs), and their calls can disagree. Calls of active or inactive are those of the source. Rule for the calls: active = hit-call score of the fitted dose curve at least 0.9, where 1 is the maximum; inactive = score below 0.9.
# How the values were obtained:
# [1] = ATG_CRE_CIS: Attagene CIS-FACTORIAL HepG2 Assay for human cAMP Responsive Element (CRE) binding protein 3 (AID 2282926); conditions: HepG2 CRE cis-reporter, Attagene multiplexed mRNA; actives raise or lower the signal
# In short: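 HepG2 cells transiently transfected with cis-element-driven multiple reporter transcription units; CRE reporter mRNA measured 24 h after dosing by RT-PCR, 6-FAM labelling, HpaI digestion and capillary electrophoresis. Bidirectional fit versus DMSO baseline.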
# [2] = target: CCAAT/enhancer-binding protein beta (Homo sapiens) (UniProt P17676); assay: ATG_C_EBP_CIS: Attagene CIS-FACTORIAL HepG2 Assay for human CCAAT/Enhancer Binding Protein (C/EBP) beta (AID 2282927); conditions: HepG2 Attagene cis-factorial transcription factor reporter; actives raise or lower the signal
# Sequence of CCAAT/enhancer-binding protein beta (Homo sapiens) (P17676 whole entry, looked up): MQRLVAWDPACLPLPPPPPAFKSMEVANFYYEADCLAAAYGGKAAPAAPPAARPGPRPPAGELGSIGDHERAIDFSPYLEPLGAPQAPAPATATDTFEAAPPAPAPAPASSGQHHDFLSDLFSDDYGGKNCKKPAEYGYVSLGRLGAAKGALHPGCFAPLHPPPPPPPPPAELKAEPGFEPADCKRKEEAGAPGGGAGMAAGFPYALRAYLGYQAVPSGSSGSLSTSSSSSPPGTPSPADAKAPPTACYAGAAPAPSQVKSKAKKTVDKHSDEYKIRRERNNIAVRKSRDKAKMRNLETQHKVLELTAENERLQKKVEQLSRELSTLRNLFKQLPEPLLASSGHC
# In short: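 HepG2 transiently transfected with multiplexed reporter units under cis-regulatory promoters reporting endogenous C/EBPb activity. After 24 h exposure, reporter mRNA assayed by RT-PCR, fluorescent labelling, HpaI digestion and capillary electrophoresis; bidirectional fitting versus DMSO.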
# [3] = ATG_CMV_CIS: Attagene CIS-FACTORIAL HepG2 Assay for human CMV (Internal Marker) (AID 2282928); conditions: HepG2 CMV promoter reporter, transcription factor profiling; actives raise or lower the signal;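 note: endpoint acts as a background internal control marker rather than a target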
# In short: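 HepG2 cells transiently transfected with multiple cis-regulated reporter units; 24 h compound exposure. Reporter mRNA quantified by RT-PCR, 6-FAM primer-extension labeling, HpaI digestion and capillary electrophoresis; bidirectional fitting against DMSO baseline.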
# [4] = ATG_DR4_LXR_CIS: Attagene CIS-FACTORIAL HepG2 Assay for human Liver X Receptor (LXR), DR4 submotif (AID 2282929); conditions: HepG2 Attagene DR4 cis-reporter, mRNA transcription; actives raise or lower the signal
# In short: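 HepG2 cells were transiently transfected with multiple cis-regulated reporter units and dosed for 24 hours. The DR4 reporter mRNA was quantified by RT-PCR, 6-FAM labelling and capillary electrophoresis. Bidirectional fits used DMSO as baseline.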
# [5] = target: Aryl hydrocarbon receptor (Homo sapiens) (UniProt P35869); assay: ATG_Ahr_CIS: Attagene CIS-FACTORIAL HepG2 Assay for human Aryl Hydrocarbon Receptor (Ahr) (AID 2282930); conditions: HepG2 AhR cis-factorial reporter transcription; actives raise or lower the signal
# Sequence of Aryl hydrocarbon receptor (Homo sapiens) (P35869 whole entry, looked up): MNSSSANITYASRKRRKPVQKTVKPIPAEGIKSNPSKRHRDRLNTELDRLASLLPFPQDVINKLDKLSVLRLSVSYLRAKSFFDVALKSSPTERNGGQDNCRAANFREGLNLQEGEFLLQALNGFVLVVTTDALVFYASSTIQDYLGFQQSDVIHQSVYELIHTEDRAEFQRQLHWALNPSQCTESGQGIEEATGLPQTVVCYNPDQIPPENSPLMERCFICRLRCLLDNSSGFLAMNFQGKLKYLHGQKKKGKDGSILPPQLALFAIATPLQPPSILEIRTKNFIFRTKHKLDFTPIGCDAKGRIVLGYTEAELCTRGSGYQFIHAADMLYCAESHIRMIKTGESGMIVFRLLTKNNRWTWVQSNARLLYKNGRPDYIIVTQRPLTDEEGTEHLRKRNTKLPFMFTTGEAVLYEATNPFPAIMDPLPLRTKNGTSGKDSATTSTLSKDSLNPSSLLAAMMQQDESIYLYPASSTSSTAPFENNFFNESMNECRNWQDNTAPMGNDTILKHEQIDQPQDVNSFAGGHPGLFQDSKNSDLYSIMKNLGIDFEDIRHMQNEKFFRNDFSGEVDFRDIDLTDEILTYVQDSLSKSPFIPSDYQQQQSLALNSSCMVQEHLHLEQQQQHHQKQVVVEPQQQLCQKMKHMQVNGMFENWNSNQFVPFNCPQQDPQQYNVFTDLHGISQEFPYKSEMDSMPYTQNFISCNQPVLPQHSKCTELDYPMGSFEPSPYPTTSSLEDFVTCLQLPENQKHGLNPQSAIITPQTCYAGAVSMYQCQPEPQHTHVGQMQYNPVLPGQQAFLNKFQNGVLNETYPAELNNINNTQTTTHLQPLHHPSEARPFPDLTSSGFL
# In short: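 HepG2 cells transiently transfected with cis-element-driven multiplexed reporter units; endogenous AhR activity read as reporter mRNA 24 h after dosing, via RT-PCR, 6-FAM labelling, HpaI digestion and capillary electrophoresis. Bidirectional fit relative to DMSO.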
# [6] = ATG_AP_1_CIS: Attagene CIS-FACTORIAL HepG2 Assay for human Activator Protein 1 (AP-1) (AID 2282931); conditions: HepG2 Attagene cis-factorial AP-1 reporter mRNA; actives raise or lower the signal
# In short: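 HepG2 cells transiently transfected with cis-element-driven reporter transcription units, dosed for 24 hours. Reporter mRNA measured by RT-PCR, 6-FAM labelling, HpaI digestion and capillary electrophoresis. Bidirectional fitting against DMSO baseline.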
# [7] = ATG_AP_2_CIS: Attagene CIS-FACTORIAL HepG2 Assay for human Activator Protein 2 (AP-2) (AID 2282932); conditions: HepG2 AP-2 cis-reporter, Attagene transcription factor profiling; actives raise or lower the signal
# In short: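 Multiplexed mRNA reporter assay in HepG2: cis-regulated units report endogenous factor activity after 24 h treatment. Fluorescence from capillary electrophoresis of RT-PCR products gives the signal, with DMSO as baseline.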
# [8] = target: Retinoic acid receptor alpha (Homo sapiens) (UniProt P10276); assay: ATG_DR5_RAR_CIS: Attagene CIS-FACTORIAL HepG2 Assay for human Retinoic Acid Receptor Alpha (RARE), DR5 submotif (AID 2282934); conditions: HepG2 Attagene cis-factorial RARE DR5 reporter, mRNA; actives raise or lower the signal
# Sequence of Retinoic acid receptor alpha (Homo sapiens) (P10276 whole entry, looked up): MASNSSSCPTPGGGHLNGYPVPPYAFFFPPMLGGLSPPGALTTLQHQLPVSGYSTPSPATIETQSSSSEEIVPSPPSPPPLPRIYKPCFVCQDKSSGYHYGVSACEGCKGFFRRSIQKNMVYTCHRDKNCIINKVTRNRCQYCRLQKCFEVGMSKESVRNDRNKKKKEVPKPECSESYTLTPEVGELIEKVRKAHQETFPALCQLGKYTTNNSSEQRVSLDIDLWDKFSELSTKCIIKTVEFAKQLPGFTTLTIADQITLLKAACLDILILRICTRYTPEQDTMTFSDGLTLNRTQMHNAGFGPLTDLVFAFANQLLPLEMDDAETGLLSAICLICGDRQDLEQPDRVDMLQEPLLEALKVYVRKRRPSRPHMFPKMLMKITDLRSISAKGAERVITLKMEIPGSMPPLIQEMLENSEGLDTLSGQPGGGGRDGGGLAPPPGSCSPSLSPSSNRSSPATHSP
# In short: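 HepG2 cells transiently transfected with multiplexed reporter units; DR5 cis-element drives reporter through endogenous transcription factors. After 24 h dosing, reporter mRNA quantified by RT-PCR, fluorescent labeling, HpaI digestion and capillary electrophoresis; bidirectional fitting versus DMSO.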
# [9] = target: Transcription factor E2F1 (Homo sapiens) (UniProt Q01094); assay: ATG_E2F_CIS: Attagene CIS-FACTORIAL HepG2 Assay for human E2F Transcription Factor 1 (AID 2282935); conditions: HepG2 Attagene cis-reporter, E2F reporter RNA transcripts; actives raise or lower the signal
# Sequence of Transcription factor E2F1 (Homo sapiens) (Q01094 whole entry, looked up): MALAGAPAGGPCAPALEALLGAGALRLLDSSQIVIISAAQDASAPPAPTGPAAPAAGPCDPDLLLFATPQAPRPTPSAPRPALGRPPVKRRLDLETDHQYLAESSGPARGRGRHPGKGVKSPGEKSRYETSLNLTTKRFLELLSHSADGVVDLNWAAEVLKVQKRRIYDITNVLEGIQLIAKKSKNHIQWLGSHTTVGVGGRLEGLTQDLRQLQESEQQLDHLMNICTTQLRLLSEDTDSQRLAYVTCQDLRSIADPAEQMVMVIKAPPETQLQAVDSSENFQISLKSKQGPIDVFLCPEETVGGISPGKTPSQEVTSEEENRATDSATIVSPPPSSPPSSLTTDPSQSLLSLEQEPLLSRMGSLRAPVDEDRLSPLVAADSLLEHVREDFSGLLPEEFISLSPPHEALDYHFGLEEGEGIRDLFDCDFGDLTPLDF
# In short: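 Measures reporter transcript levels via RT-PCR with capillary electrophoresis detection in HepG2 cells harboring cis-regulated reporter units; 24 h post-dose; bidirectional curve fitting with DMSO as baseline.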
# [10] = ATG_E_Box_CIS: Attagene CIS-FACTORIAL HepG2 Assay for human Enhancer Box (E-box) (AID 2282936); conditions: HepG2 E-box cis-reporter transcription, actives raise or lower the signal
# In short: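 First, HepG2 cells receive multiple cis-regulated reporter constructs by transient transfection. Next, chemicals are applied for 24 h. Finally, reporter mRNA is quantified via RT-PCR and capillary electrophoresis, with DMSO as baseline.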
# [11] = ATG_M_61_CIS: Attagene CIS-FACTORIAL HepG2 Assay for M61 Transcription Factor (Internal Marker) (AID 2282937); conditions: HepG2 Attagene CIS-FACTORIAL M61 internal marker reporter; actives raise or lower the signal
# In short: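 HepG2 cells transiently transfected with multiplexed cis-promoter reporter units reporting endogenous transcription factor activity, measured 24 h after dosing. Reporter mRNA quantified by RT-PCR and capillary electrophoresis; bidirectional fit against DMSO baseline.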
# [12] = ATG_EGR_CIS: Attagene CIS-FACTORIAL HepG2 Assay for human Early Growth Response 1 (EGR1) (AID 2282938); conditions: HepG2 Attagene CIS-FACTORIAL EGR reporter mRNA; actives raise or lower the signal
# In short: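 HepG2 cells transiently transfected with cis-element-driven multiplexed reporter units, dosed for 24 h. EGR1-element reporter mRNA quantified by RT-PCR, 6-FAM labelling, HpaI digestion and capillary electrophoresis; bidirectional fit versus DMSO.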
# [13] = ATG_M_19_CIS: Attagene CIS-FACTORIAL HepG2 Assay for M19 Transcription Factor (Internal Marker) (AID 2282939); conditions: HepG2 Attagene CIS-FACTORIAL M19 internal marker reporter; actives raise or lower the signal
# In short: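 Chemical-treated HepG2 (24 h) with MRTU constructs; reporter transcripts detected by fluorescent RT-PCR fragment analysis on capillary electrophoresis. Internal background marker, DMSO as baseline.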
# [14] = ATG_ERE_CIS: Attagene CIS-FACTORIAL HepG2 Assay for Estrogen Response Element (ERE) (AID 2282940); conditions: HepG2 ERE cis-reporter, Attagene RNA transcript; actives raise or lower the signal
# In short: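 Human liver cells (HepG2) bearing transiently transfected, promoter-regulated reporter units were exposed 24 h. Reporter mRNA induction was detected by capillary electrophoresis of labelled RT-PCR products and fitted bidirectionally to DMSO.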
# [15] = ATG_Ets_CIS: Attagene CIS-FACTORIAL HepG2 Assay for human Erythroblast Transformation Specific (ETS) (AID 2282941); conditions: HepG2 ETS cis-reporter transcription, actives raise or lower the signal
# In short: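 HepG2 cells transiently transfected with cis-promoter reporter transcription units were dosed for 24 h; reporter mRNA was measured by RT-PCR, 6-FAM primer extension, HpaI digestion and capillary electrophoresis, with bidirectional fitting against DMSO baseline.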
# [16] = target: Hepatocyte nuclear factor 3-beta (Homo sapiens) (UniProt Q9Y261); assay: ATG_FoxA2_CIS: Attagene CIS-FACTORIAL HepG2 Assay for human Forkhead box A2 (FOXA2) (AID 2282942); conditions: HepG2 cis-reporter transcription factor activity, 24 h; actives raise or lower the signal
# Sequence of Hepatocyte nuclear factor 3-beta (Homo sapiens) (Q9Y261 whole entry, looked up): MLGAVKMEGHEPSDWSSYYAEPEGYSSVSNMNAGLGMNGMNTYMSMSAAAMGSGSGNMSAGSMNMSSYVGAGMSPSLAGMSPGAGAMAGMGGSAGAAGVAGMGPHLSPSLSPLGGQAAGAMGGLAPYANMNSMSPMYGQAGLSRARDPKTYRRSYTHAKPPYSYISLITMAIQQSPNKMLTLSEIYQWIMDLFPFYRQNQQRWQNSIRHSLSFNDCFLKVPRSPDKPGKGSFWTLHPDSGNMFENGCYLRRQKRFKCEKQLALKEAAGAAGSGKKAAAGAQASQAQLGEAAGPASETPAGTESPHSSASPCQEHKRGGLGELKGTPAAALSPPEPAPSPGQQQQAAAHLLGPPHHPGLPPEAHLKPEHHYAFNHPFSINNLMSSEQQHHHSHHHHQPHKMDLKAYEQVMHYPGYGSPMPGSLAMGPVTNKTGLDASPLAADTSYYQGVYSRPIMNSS
# In short: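 HepG2 transiently transfected with a multiplexed cis-promoter reporter library read endogenous FOXA2 activity. After 24 h compound exposure, reporter mRNA was quantified by RT-PCR, HpaI digestion and capillary electrophoresis. Bidirectional fit against DMSO.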
# [17] = ATG_FoxO_CIS: Attagene CIS-FACTORIAL HepG2 Assay for human Forkhead box O (FoxO) (AID 2282943); conditions: HepG2 Attagene cis-reporter, FoxO element, mRNA; actives raise or lower the signal
# In short: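 HepG2 cells transiently transfected with cis-element-driven reporter units report endogenous FoxO activity. After 24 h chemical exposure, reporter mRNA quantified by RT-PCR, fluorescent labeling, HpaI digestion and capillary electrophoresis; bidirectional fit versus DMSO.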
# [18] = ATG_GATA_CIS: Attagene CIS-FACTORIAL HepG2 Assay for human GATA Binding Protein (AID 2282944); conditions: HepG2 GATA cis-element reporter, Attagene multiplex mRNA; actives raise or lower the signal
# In short: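 Transfected cis-reporter HepG2 cells were treated with chemicals for 24 hours. Total RNA was then converted to cDNA, amplified with reporter-specific primers and analysed by fluorescent capillary electrophoresis, using DMSO-treated wells as baseline.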
# [19] = ATG_GLI_CIS: Attagene CIS-FACTORIAL HepG2 Assay for human Zinc Finger Protein GLI1 (AID 2282945); conditions: HepG2, Attagene cis-factorial reporter mRNA, GLI element; actives raise or lower the signal
# In short: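 Transiently transfected HepG2 cells report endogenous transcription factor activity via cis-element-driven reporter units. After 24 h compound exposure, reporter mRNA was measured by RT-PCR with capillary electrophoresis; bidirectional fitting against DMSO baseline.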
# [20] = ATG_BRE_CIS: Attagene CIS-FACTORIAL HepG2 Assay for human Bone Morphogenetic Protein (BMP) Response Element (BRE) (AID 2282933); conditions: HepG2 BMP response element reporter, Attagene transcription factor profiling; actives raise or lower the signal
# In short: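 A HepG2 multiplex reporter system measured inducible reporter mRNA 24 h post-dosing. Detection: RT-PCR, 6-FAM primer extension, HpaI digestion, capillary electrophoresis. Activity fitted bidirectionally relative to DMSO.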
smiles,measurement,setting,value
Cc1ccccc1[N+](=O)[O-],outcome,[1],inactive
same,outcome,[2],inactive
same,outcome,[3],inactive
same,outcome,[4],inactive
same,outcome,[5],inactive
same,outcome,[6],inactive
same,outcome,[7],inactive
same,outcome,[8],inactive
same,outcome,[9],inactive
same,outcome,[10],inactive
same,outcome,[11],inactive
same,outcome,[12],inactive
same,outcome,[13],inactive
same,outcome,[14],inactive
same,outcome,[15],inactive
same,outcome,[16],inactive
same,outcome,[17],inactive
same,outcome,[18],inactive
same,outcome,[19],inactive
O=C(O)C(F)(F)C(F)(F)C(F)(F)C(F)(F)C(F)(F)C(F)(F)C(F)(F)C(F)(F)F,outcome,[1],inactive
same,outcome,[2],inactive
same,AC50,[3],62.9 µM (active) and 267 µM (active)
same,outcome,[3],inactive
same,AC50,[4],81.9 µM (active) and 50 µM (active)
same,outcome,[4],inactive
same,outcome,[5],inactive
same,AC50,[6],50.5 µM (active) and 274 µM (active) and 16.7 µM (active)
same,outcome,[7],inactive
same,outcome,[8],inactive
same,AC50,[9],55.4 µM (active)
same,outcome,[9],inactive
same,outcome,[10],inactive
same,AC50,[12],150 µM (active) and 50 µM (active)
same,outcome,[12],inactive
same,outcome,[13],inactive
same,AC50,[14],39.4 µM (active) and 38.2 µM (active) and 15.2 µM (active)
same,outcome,[15],inactive
same,outcome,[16],inactive
same,outcome,[17],inactive
same,outcome,[18],inactive
same,outcome,[19],inactive
Cc1cc2c3c(c1)C(c1ccccc1)=N[C@@H](NC(=O)c1ccncc1)C(=O)N3CC2,AC50,[1],100 µM (active)
same,outcome,[2],inactive
same,AC50,[3],100 µM (active)
same,AC50,[4],161 µM (active)
same,outcome,[5],inactive
same,outcome,[6],inactive
same,outcome,[7],inactive
same,outcome,[20],inactive
same,outcome,[8],inactive
same,outcome,[9],inactive
same,outcome,[10],inactive
same,AC50,[12],42.8 µM (active)
same,outcome,[13],inactive
same,outcome,[14],inactive
same,AC50,[15],153 µM (active)
same,outcome,[16],inactive
same,outcome,[17],inactive
same,outcome,[18],inactive
same,outcome,[19],inactive
Nn1cnnc1,outcome,[1],inactive
same,outcome,[2],inactive
same,outcome,[3],inactive
same,outcome,[4],inactive
same,outcome,[5],inactive
same,outcome,[6],inactive
same,outcome,[7],inactive
same,outcome,[20],inactive
same,outcome,[8],inactive
same,outcome,[9],inactive
same,outcome,[10],inactive
same,outcome,[12],inactive
same,outcome,[13],inactive
same,AC50,[14],39.5 µM (active)
same,outcome,[15],inactive
same,outcome,[16],inactive
same,outcome,[17],inactive
same,outcome,[18],inactive
same,outcome,[19],inactive
COS(=O)(=O)OC,outcome,[1],inactive
same,outcome,[2],inactive
same,outcome,[3],inactive
same,outcome,[4],inactive
same,outcome,[5],inactive
same,outcome,[6],inactive
same,outcome,[7],inactive
same,outcome,[8],inactive
same,outcome,[9],inactive
same,outcome,[10],inactive
same,outcome,[12],inactive
same,outcome,[13],inactive
same,outcome,[14],inactive
same,outcome,[15],inactive
same,outcome,[16],inactive
same,outcome,[17],inactive
same,outcome,[18],inactive
same,outcome,[19],inactive

# Reference: PubChem BioAssay (EPA / NIEHS)
